For orientation: AC50 means the midpoint of the concentration-response curve, whichever way the signal moves.

Records with an inconclusive call do not appear. Activity calls are given as the source filed them. Rule for the calls: active = hit-call score of the fitted dose curve at least 0.9, where 1 is the maximum; inconclusive = response in the unintended direction; inactive = score below 0.9.

The values that follow come from PubChem BioAssay (EPA / NIEHS).

The subject of experiment [1] is rabbit Platelet Activating Factor Receptor (PAF), gene 100354046. The experiment is described as follows: NVS_GPCR_rabPAF: NovaScreen (NVS) G Protein-Coupled Receptor Assay for rabbit Platelet Activating Factor Receptor (PAF) (AID 2283287). The method in brief: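 Rabbit platelet membrane preparation; radioligand displacement read by filter-based scintillation counting 1 h after dosing, loss of signal versus DMSO. Primary screen in duplicate at 25 uM, actives followed up in concentration series.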

Experiment [2] deals with rat Glutamate Metabotropic Receptor 5 (MGluR5), Grm5 (gene 24418) (UniProt P31424). The experiment is described as follows: NVS_GPCR_rmMGluR5: NovaScreen (NVS) G Protein-Coupled Receptor Assay for rat Glutamate Metabotropic Receptor 5 (MGluR5) (AID 2283307). The method, boiled down:
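Rat whole-brain membrane preparation; filter-based radioligand binding read by scintillation counting, 1.5 h after dosing. Single-point screen at 25 uM in duplicate; hits over threshold (e.g. 30% inhibition) retested in concentration-response up to 50 uM; loss of signal vs DMSO.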

Experiment [3] concerns the target guinea pig Bradykinin Receptor B2 (BK2), BDKRB2 (gene 100135486) (UniProt O70526). The experiment in a line: NVS_GPCR_gBK2: NovaScreen (NVS) G Protein-Coupled Receptor Assay for guinea pig Bradykinin Receptor B2 (BK2) (AID 2283292). The method in brief:
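Radioligand displacement on guinea pig ileum membranes for 1 h, read by filter-based scintillation counting; loss of signal relative to DMSO. Compounds were screened in duplicate at 25 uM, and those passing the threshold were retested in concentration-response up to 50 uM.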

The target in experiment [4] is rat Adrenergic Receptor, Alpha 2 (Adra2), Non-selective Binding, Adra2a (gene 25083) (UniProt P22909). The experiment in a line: NVS_GPCR_rAdra2_NonSelective: NovaScreen (NVS) G Protein-Coupled Receptor Assay for rat Adrenergic Receptor, Alpha 2 (Adra2), Non-selective Binding (AID 2283299). The method, boiled down:
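Rat cortical membranes, radioligand competitive displacement read by filter-based scintillation counting 1.25 hours after dosing. Primary screen in duplicate at 25 uM; actives followed up in concentration series.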

In experiment [5] the target is rat Histamine Receptor (H3), Hrh3 (gene 85268) (UniProt Q9QYN8). The experiment in a line: NVS_GPCR_rH3: NovaScreen (NVS) G Protein-Coupled Receptor Assay for rat Histamine Receptor (H3) (AID 2283303). The method, boiled down: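 Rat forebrain membranes incubated 1 h with compound; radioligand displacement measured by filter-based scintillation counting. Single-concentration duplicates at 25 µM, then concentration-response up to 50 µM, relative to DMSO.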

For a further experiment, the target named is Adra2b (gene 24174) (UniProt P19328). The experiment is described as follows: NVS_GPCR_rmAdra2B: NovaScreen (NVS) G Protein-Coupled Receptor Assay for hybird cells Adrenergic, Alpha 2B Receptor (Adra2B) (AID 2283306). The method in brief:
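Radioligand filter-binding assay on membrane proteins from neuroglioma/blastoma hybrid cells (rodent), 1 h after dosing; scintillation counting, loss of signal vs DMSO. Primary screen in duplicate at 25 uM, actives then run in concentration series.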

The target of experiment [6] is mouse Cholecystokinin, CCK1 Receptor (CCKA), Cckar (gene 12425) (UniProt O08786). The experiment is described as follows: NVS_GPCR_mCCKAPeripheral: NovaScreen (NVS) G Protein-Coupled Receptor Assay for mouse Cholecystokinin, CCK1 Receptor (CCKA) (AID 2283285). The method in brief:
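Radioligand competitive displacement on mouse pancreatic membranes, 2 h incubation; filter-based scintillation counting, loss of signal versus DMSO. Single-concentration screen at 25 uM in duplicate, actives retested in concentration-response up to 50 uM.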

In experiment [7] the target is human Opioid Receptor Mu (Opiate Mu), OPRM1 (gene 4988) (UniProt P35372). The experiment in a line: NVS_GPCR_hOpiate_mu: NovaScreen (NVS) G Protein-Coupled Receptor Assay for human Opioid Receptor Mu (Opiate Mu) (AID 2283290).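 Note: hits lower bound tracer signal versus DMSO meaning displacement of the ligand.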 The method, boiled down: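 Primary screen in duplicate at 25 uM, with actives followed in concentration series. CHO-derived receptor membranes, cell-free; bound radioligand read by scintillation counting after filtration at 2.5 h, decrease scored against DMSO.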

The target in experiment [8] is rat Corticotropin Releasing Factor Receptor (CRF), Crhr1 (gene 58959) (UniProt P35353). The experiment in a line: NVS_GPCR_rCRF: NovaScreen (NVS) G Protein-Coupled Receptor Assay for rat Corticotropin Releasing Factor Receptor (CRF) (AID 2283300). The method in brief: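 Rat cortical membranes used as receptor source in a radioligand competitive displacement binding assay; scintillation read 2 h after dosing. Primary screen run in duplicate at 25 uM; loss of signal versus DMSO baseline indicates binding.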

Experiment [9] concerns the target rat Adrenergic, Alpha 1, Non-selective Receptor (Adra1), Adra1a (gene 29412) (UniProt P43140). The experiment in a line: NVS_GPCR_rAdra1_NonSelective: NovaScreen (NVS) G Protein-Coupled Receptor Assay for rat Adrenergic, Alpha 1, Non-selective Receptor (Adra1) (AID 2283289). The method, boiled down: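 Rat forebrain membranes; radioligand displacement read by filter-based scintillation counting 1 h after dosing. Primary screen in duplicate at 25 uM; hits (e.g. ≥30% inhibition) rerun as concentration–response to 50 uM max. Fitted versus DMSO.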

Experiment [10] addresses guinea pig Serotonin, 5-Hydroxytryptamine Receptor 4 (5HT4), HTR4 (gene 100135548) (UniProt O70528). The experiment is described as follows: NVS_GPCR_g5HT4: NovaScreen (NVS) G Protein-Coupled Receptor Assay for guinea pig Serotonin, 5-Hydroxytryptamine Receptor 4 (5HT4) (AID 2283294). The method, boiled down: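 Guinea pig striatal membranes; radioligand competitive displacement, filtration and scintillation counting after 1 h. Primary screen in duplicate at 25 uM; actives then tested in concentration series; loss of binding signal fitted relative to DMSO.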

Experiment [11] addresses rat Adrenergic, Alpha 1A Receptor (Adra1A), Adra1a (gene 29412) (UniProt P43140). The experiment is described as follows: NVS_GPCR_rAdra1A: NovaScreen (NVS) G Protein-Coupled Receptor Assay for rat Adrenergic, Alpha 1A Receptor (Adra1A) (AID 2283296). The method in brief:
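Rat cortical membranes pretreated with chlorethyl clonidine; competitive radioligand displacement, 1 h. Filter-based scintillation counting. Primary screen in duplicate at 25 uM, actives followed in concentration series.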

Experiment [12] concerns rat Adrenergic, Alpha 1B Receptor (Adra1B), gene 24173. The experiment in a line: NVS_GPCR_rAdra1B: NovaScreen (NVS) G Protein-Coupled Receptor Assay for rat Adrenergic, Alpha 1B Receptor (Adra1B) (AID 2283297). The method, boiled down:
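Rat liver membranes, radioligand displacement with filter-based scintillation detection, 1 h incubation. Primary screen in duplicate at 25 uM; actives retested in concentration series; activity relative to DMSO.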

In experiment [13] the target is rat Adrenergic Receptor, Beta (Adrb), Non-selective Binding, Adrb1 (gene 24925) (UniProt P18090). The experiment is described as follows: NVS_GPCR_rAdrb_NonSelective: NovaScreen (NVS) G Protein-Coupled Receptor Assay for rat Adrenergic Receptor, Beta (Adrb), Non-selective Binding (AID 2283298). The method in brief: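 Non-selective beta-adrenergic radioligand binding in rat cortical membranes, 1 h incubation, filter-based scintillation read-out. Primary screen 25 uM in duplicate; hits retested in concentration-response up to 50 uM, DMSO baseline.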

The target of experiment [14] is rat Serotonin, 5-Hydroxytryptamine Receptor 1 (5HT1), Non-Selective Binding, Htr1a (gene 24473) (UniProt P19327). The experiment in a line: NVS_GPCR_r5HT1_NonSelective: NovaScreen (NVS) G Protein-Coupled Receptor Assay for rat Serotonin, 5-Hydroxytryptamine Receptor 1 (5HT1), Non-Selective Binding (AID 2283286). The method, boiled down:
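Rat cortical membranes, radioligand displacement, 1 h incubation, read by filter scintillation. Primary screen in duplicate at 25 uM. Hits (e.g. ≥30% inhibition) went to concentration-response up to 50 uM, fitted as loss of binding versus DMSO.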

The target in experiment [15] is rat Serotonin, 5-Hydroxytryptamine Receptor (5HT), Non-Selective Binding, Htr1a (gene 24473) (UniProt P19327). The experiment is described as follows: NVS_GPCR_r5HT_NonSelective: NovaScreen (NVS) G Protein-Coupled Receptor Assay for rat Serotonin, 5-Hydroxytryptamine Receptor (5HT), Non-Selective Binding (AID 2283295). The method in brief: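 Radioligand displacement on rat cortical membranes, 1 h incubation, filter-based scintillation counting. Primary duplicates at 25 uM, actives retested in concentration series; loss of signal fitted against DMSO as baseline.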

Experiment [16] has as its system guinea pig Atrionatriuretic Peptide Receptor A (ANPA), gene 100135578. The experiment is described as follows: NVS_GPCR_gANPA: NovaScreen (NVS) G Protein-Coupled Receptor Assay for guinea pig Atrionatriuretic Peptide Receptor A (ANPA) (AID 2283291). The method, boiled down:
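Radioligand binding to guinea pig cerebellar membranes was measured after 1 h by filter-based scintillation counting. Chemicals were tested in duplicate at 25 uM, with hits run in concentration-response to a maximum of 50 uM. Binding loss was fitted against DMSO.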

Adra2b (gene 24174), sequence (P19328 whole entry, looked up): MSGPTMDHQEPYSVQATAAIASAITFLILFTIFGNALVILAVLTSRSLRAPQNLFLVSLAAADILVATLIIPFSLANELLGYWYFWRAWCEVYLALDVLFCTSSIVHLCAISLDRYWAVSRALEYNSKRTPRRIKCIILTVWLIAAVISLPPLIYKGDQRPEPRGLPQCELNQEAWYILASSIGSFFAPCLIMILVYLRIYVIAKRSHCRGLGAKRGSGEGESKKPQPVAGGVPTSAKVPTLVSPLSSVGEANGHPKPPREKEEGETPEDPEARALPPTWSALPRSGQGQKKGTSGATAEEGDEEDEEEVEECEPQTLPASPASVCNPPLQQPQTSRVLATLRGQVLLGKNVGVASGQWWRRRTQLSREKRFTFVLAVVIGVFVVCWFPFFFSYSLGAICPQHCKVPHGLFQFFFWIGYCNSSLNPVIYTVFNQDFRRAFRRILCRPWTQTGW
rat Adrenergic Receptor, Alpha 2 (Adra2), Non-selective Binding, Adra2a (gene 25083), sequence (P22909 whole entry, looked up): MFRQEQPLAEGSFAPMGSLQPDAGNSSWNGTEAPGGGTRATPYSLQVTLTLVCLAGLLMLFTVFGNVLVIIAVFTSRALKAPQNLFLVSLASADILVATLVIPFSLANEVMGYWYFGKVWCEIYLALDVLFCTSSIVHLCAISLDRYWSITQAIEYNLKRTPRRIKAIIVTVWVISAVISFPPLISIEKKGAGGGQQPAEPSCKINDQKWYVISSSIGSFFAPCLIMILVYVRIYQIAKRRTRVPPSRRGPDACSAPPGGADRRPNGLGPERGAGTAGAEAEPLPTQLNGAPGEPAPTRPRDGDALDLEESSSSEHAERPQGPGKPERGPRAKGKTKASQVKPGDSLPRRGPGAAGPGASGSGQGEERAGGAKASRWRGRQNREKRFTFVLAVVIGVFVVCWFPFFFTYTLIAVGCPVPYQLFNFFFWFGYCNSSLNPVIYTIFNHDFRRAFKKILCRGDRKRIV
rat Corticotropin Releasing Factor Receptor (CRF), Crhr1 (gene 58959), sequence (P35353 whole entry, looked up): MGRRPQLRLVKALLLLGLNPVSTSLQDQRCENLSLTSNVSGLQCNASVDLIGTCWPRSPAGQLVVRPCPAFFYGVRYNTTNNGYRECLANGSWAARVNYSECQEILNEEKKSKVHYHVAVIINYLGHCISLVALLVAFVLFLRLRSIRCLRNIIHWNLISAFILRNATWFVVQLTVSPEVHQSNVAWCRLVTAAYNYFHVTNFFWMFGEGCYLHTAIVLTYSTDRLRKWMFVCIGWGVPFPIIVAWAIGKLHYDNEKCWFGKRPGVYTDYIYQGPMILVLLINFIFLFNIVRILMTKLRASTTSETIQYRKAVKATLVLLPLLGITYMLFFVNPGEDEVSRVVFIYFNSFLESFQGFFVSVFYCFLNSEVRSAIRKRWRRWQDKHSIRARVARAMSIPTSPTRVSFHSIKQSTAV
human Opioid Receptor Mu (Opiate Mu), OPRM1 (gene 4988), sequence (P35372 whole entry, looked up): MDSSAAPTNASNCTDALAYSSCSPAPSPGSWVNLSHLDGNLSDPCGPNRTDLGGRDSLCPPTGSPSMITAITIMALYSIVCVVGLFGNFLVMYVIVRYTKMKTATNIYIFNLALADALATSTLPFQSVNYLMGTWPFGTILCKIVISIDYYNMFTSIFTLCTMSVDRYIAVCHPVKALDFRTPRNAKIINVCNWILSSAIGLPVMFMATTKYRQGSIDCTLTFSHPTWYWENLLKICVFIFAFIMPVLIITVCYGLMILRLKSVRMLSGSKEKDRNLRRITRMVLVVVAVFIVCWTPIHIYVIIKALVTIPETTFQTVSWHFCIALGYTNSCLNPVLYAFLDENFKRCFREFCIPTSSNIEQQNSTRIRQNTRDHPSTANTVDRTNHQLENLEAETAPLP
rat Serotonin, 5-Hydroxytryptamine Receptor (5HT), Non-Selective Binding, Htr1a (gene 24473), sequence (P19327 whole entry, looked up): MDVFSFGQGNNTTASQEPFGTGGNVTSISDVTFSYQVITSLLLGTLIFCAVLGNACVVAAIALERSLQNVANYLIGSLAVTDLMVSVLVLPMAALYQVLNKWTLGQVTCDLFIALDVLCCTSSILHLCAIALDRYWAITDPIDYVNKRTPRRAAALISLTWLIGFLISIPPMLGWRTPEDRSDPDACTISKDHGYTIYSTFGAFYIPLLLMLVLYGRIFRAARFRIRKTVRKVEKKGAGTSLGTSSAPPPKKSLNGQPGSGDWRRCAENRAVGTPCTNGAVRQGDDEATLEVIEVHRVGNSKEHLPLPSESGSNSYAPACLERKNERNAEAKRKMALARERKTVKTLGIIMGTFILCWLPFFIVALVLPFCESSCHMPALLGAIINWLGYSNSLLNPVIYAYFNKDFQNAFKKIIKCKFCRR
rat Adrenergic, Alpha 1, Non-selective Receptor (Adra1), Adra1a (gene 29412), sequence (P43140 whole entry, looked up): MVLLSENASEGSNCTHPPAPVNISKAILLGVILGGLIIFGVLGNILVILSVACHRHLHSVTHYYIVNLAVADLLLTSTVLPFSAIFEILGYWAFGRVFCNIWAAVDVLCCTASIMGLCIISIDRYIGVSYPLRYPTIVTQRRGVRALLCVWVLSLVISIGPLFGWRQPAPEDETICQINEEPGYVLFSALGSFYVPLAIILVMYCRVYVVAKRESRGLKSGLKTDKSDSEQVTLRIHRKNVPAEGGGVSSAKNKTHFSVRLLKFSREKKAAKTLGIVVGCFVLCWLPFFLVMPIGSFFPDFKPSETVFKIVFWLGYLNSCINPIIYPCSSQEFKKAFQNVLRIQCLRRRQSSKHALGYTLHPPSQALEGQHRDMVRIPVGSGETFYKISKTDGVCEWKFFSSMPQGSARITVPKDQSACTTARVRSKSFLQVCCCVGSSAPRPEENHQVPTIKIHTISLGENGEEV
rat Adrenergic, Alpha 1A Receptor (Adra1A), Adra1a (gene 29412), sequence (P43140 whole entry, looked up): as above
mouse Cholecystokinin, CCK1 Receptor (CCKA), Cckar (gene 12425), sequence (O08786 whole entry, looked up): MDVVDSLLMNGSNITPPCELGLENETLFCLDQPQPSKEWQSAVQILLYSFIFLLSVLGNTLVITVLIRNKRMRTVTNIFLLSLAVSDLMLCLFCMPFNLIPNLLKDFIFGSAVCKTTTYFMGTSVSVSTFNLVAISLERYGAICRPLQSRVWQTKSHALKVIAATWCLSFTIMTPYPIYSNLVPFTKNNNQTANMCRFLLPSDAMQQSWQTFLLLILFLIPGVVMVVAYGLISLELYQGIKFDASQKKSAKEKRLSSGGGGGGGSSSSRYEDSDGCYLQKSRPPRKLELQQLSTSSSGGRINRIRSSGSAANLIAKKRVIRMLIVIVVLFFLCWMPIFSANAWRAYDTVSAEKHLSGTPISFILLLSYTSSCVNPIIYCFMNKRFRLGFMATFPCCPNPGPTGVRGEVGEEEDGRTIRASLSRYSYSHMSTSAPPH
guinea pig Bradykinin Receptor B2 (BK2), BDKRB2 (gene 100135486), sequence (O70526 whole entry, looked up): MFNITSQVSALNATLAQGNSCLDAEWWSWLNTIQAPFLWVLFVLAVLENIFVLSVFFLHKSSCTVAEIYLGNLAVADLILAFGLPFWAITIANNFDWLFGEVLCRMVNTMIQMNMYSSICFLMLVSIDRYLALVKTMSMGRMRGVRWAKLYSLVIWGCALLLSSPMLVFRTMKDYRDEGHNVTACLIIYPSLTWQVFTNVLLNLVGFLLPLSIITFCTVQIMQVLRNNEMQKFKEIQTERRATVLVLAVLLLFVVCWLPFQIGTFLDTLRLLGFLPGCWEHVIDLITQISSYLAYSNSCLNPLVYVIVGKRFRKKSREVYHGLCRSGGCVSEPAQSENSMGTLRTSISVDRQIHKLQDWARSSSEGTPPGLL
rat Adrenergic Receptor, Beta (Adrb), Non-selective Binding, Adrb1 (gene 24925), sequence (P18090 whole entry, looked up): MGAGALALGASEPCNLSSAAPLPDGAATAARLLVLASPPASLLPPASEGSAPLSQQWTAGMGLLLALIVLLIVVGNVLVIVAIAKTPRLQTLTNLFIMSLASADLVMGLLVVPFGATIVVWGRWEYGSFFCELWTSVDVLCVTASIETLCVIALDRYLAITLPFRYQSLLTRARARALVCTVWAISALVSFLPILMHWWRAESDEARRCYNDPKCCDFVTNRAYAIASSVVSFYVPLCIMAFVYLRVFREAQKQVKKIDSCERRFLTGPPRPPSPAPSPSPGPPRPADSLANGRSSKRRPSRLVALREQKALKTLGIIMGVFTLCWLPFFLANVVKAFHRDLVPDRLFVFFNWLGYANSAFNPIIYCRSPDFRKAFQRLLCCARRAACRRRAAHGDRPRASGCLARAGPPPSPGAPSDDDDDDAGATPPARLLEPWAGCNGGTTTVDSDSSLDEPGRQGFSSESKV
rat Serotonin, 5-Hydroxytryptamine Receptor 1 (5HT1), Non-Selective Binding, Htr1a (gene 24473), sequence (P19327 whole entry, looked up): as the sequence (P19327 whole entry, looked up) above

`Nc1c(Cl)c(Cl)nc(C(=O)O)c1Cl`: the compound was classed as inactive in [1] and in experiment [2].

Regarding `COC(=O)NC(=S)Nc1ccccc1NC(=S)NC(=O)OC`, the outcome in experiment [3] was inactive.

For the compound `CCCN(CC)CC1COC2(CCC(C(C)(C)C)CC2)O1` (stereo unspecified), the AC50 is 16.7 µM (active) in experiment [4], 12.2 µM (active) in [5] and 25 µM (active) with Adra2b (gene 24174).

On to `CC1(C)C(C=C(Cl)Cl)C1C(=O)OC(C#N)c1cccc(Oc2ccccc2)c1` (stereo unspecified), for which the AC50 in experiment [6] was 17.1 µM (active).

For the compound `CCN(CC)C(=O)C(C)Oc1cccc2ccccc12` (stereo unspecified), the half-maximal activity concentration (AC50) in experiment [7] is 14.8 µM (active). Moreover, in experiment [8], the call was inactive.

On to `Cn1c(-c2ccccc2)cc(-c2ccccc2)[n+]1C`, for which the AC50 is 5.28 µM (active) in experiment [9]; 6.94 µM (active) in experiment [10]; 7.91 µM (active) in experiment [11]; 16.5 µM (active) in experiment [12]; 9.62 µM (active) in experiment [13]; 3.72 µM (active) in experiment [4]. Also, the AC50 with Adra2b (gene 24174) was 0.891 µM (active).

As for `Cc1ccc(N=CN(C)C=Nc2ccc(C)cc2C)c(C)c1`, the AC50 in [14] is 463 nM (active); in [9], 1.5 µM (active); in experiment [4], 0.219 µM (active); in the experiment with Adra2b (gene 24174), 0.779 µM (active). The outcome in experiment [15] and in [11] was inactive.

For `COC(=O)N(C(=O)N1CO[C@@]2(C(=O)OC)Cc3cc(Cl)ccc3C2=N1)c1ccc(OC(F)(F)F)cc1`, the compound was classed as inactive in [15], in [4] and in [8].

With `CNC(=O)N(C)c1nnc(C(C)(C)C)s1`, the outcome in [16] was inactive.

Consider `CC(C)=CC1C(C(=O)OCc2coc(Cc3ccccc3)c2)C1(C)C` (stereo unspecified), for which the AC50 in [7] is 7.58 µM (active).

On to `CN/C(=N\[N+](=O)[O-])NCc1cnc(Cl)s1`, for which, in the experiment with Adra2b (gene 24174), the AC50 is 8.79 µM (active).

On to `CC(C)N1C(=O)N(c2ccccc2)CSC1=NC(C)(C)C`, for which the result in [1] was inactive.

For `CS(=O)(=O)c1cc(C(F)(F)F)ccc1C(=O)c1cnoc1C1CC1`, the AC50 in experiment [1] is 19.1 µM (active). In addition, the outcome in experiment [16] was inactive.
